Compounds without any hit were thinned out: in the full panel of roughly 83,000, 20% have a hit.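 Testing used 96-well plates and a 48-hour single-concentration exposure. Example: -40 means 40% of the starting cells died.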 Unmarked numbers belong to inactive results. Calls of active or inactive are those of the source. The calls were made as follows: active = growth percent below 10; inactive = the rest.

Test systems include DU-145 prostate; K-562 leukemia; MALME-3M melanoma; MDA-MB-231 breast; RXF 393 renal; SF-268 CNS; SF-295 CNS; SF-539 CNS; UACC-257 melanoma; M14 melanoma; HCT-15 colon; HT29 colon; SNB-75 CNS; SNB-19 CNS; U251 CNS; PC-3 prostate; SK-MEL-5 melanoma; UACC-62 melanoma; LOX IMVI melanoma; SK-MEL-28 melanoma.
Assay in all cases: NCI-60 one-dose screen, 48 h (100 = growth as untreated, 0 = no growth, -100 = all killed)
What all share (details): 10 µM

For the compound `CCOC(=O)CNC(=O)Nc1ccc(Oc2ccc(NC(=O)NCC(=O)OCC)cc2)cc1`, the growth with DU-145 prostate is 112%; with K-562 leukemia, 105%; in the assay on MALME-3M melanoma it was 102%; in the assay on MDA-MB-231 breast it was 108%; in the assay with RXF 393 renal, 91.6%; in the assay with SF-268 CNS it was 104%. In addition, the growth in the assay on SF-295 CNS was 93%; with SF-539 CNS it was 86.7%; with UACC-257 melanoma, 96.2%; in the assay with M14 melanoma it was 101%; with HCT-15 colon, 99.2%; in the assay on HT29 colon, 107%. The growth with SNB-75 CNS is 74.4%; in the assay on SNB-19 CNS it was 104%; in the assay with U251 CNS, 93.8%; with PC-3 prostate, 86.9%; with SK-MEL-5 melanoma it was 97.1%; in the assay on UACC-62 melanoma, 92.4%. The results for the growth in the assay with LOX IMVI melanoma and in the assay with SK-MEL-28 melanoma were 91.9% and 91%, respectively.

For the compound `CCC(CCNc1cc(OC)cc2cccnc12)CN1C(=O)c2ccccc2C1=O` (stereo not given), the growth with DU-145 prostate was 118%; in the assay with K-562 leukemia, 101%; in the assay on MALME-3M melanoma it was 132%; with MDA-MB-231 breast, 96%; in the assay on RXF 393 renal it was 117%; in the assay on SF-268 CNS, 98.7%. The growth in the assay with SF-295 CNS was 106%; in the assay on SF-539 CNS it was 106%; in the assay on UACC-257 melanoma, 119%; in the assay on M14 melanoma, 117%; in the assay with HCT-15 colon, 93.1%; in the assay with HT29 colon it was 105%. Moreover, the growth with SNB-75 CNS was 84%; in the assay on SNB-19 CNS it was 103%; with U251 CNS, 102%; in the assay with PC-3 prostate, 89.2%; in the assay on SK-MEL-5 melanoma, 105%; with UACC-62 melanoma, 97.5%. For the same compound, the growth in the assay on LOX IMVI melanoma was 90.6%; in the assay with SK-MEL-28 melanoma, 117%.

Take `CCc1nn2c(-c3cc(OC)c(OC)c(OC)c3)c(-c3cc(OC)c(OC)c(OC)c3)nc2s1`: the growth is 88.1% in the assay on DU-145 prostate; 85.7% in the assay with K-562 leukemia; 47.5% with MALME-3M melanoma; 58.9% in the assay with MDA-MB-231 breast; 38.8% in the assay on RXF 393 renal; 45.9% in the assay on SF-268 CNS. Moreover, the growth in the assay on SF-295 CNS was 61.4%; in the assay on SF-539 CNS, 59.6%; in the assay on UACC-257 melanoma, 108%; in the assay with M14 melanoma, 89.5%; in the assay with HCT-15 colon, 77.9%; in the assay on HT29 colon it was 69.6%. Moreover, the growth with SNB-75 CNS was -25.6% (active); in the assay on SNB-19 CNS it was 61.9%; with U251 CNS, 58.1%; with PC-3 prostate, 82.9%; with SK-MEL-5 melanoma it was 89.7%; in the assay on UACC-62 melanoma, 63.1%. Also, the growth was 85.1% in the assay on LOX IMVI melanoma and 85.8% in the assay with SK-MEL-28 melanoma.

`CC(=O)[C@H]1CC[C@H]2[C@@H]3CC[C@@H]4CC=C(C=O)C[C@]4(C)[C@H]3CC[C@]12C`: the growth was 98.7% in the assay with DU-145 prostate; 81.9% in the assay on K-562 leukemia; 96.2% with MALME-3M melanoma; 94.3% with MDA-MB-231 breast; 112% with RXF 393 renal; 92.4% with SF-268 CNS. In addition, the growth is 93.2% in the assay with SF-295 CNS; 92.4% with SF-539 CNS; 96.2% in the assay with UACC-257 melanoma; 89.2% in the assay on M14 melanoma; 96.7% with HCT-15 colon; 90.7% in the assay on HT29 colon. In addition, the growth in the assay with SNB-75 CNS was 80.5%; in the assay with SNB-19 CNS, 97.8%; in the assay with U251 CNS, 88.5%; in the assay with PC-3 prostate it was 78.5%; with SK-MEL-5 melanoma, 90.3%; with UACC-62 melanoma, 79.1%. In addition, the growth in the assay with LOX IMVI melanoma was 93.7%; with SK-MEL-28 melanoma, 93.9%.

Consider `Cc1cc2cc3c(=O)[nH]c(=O)cc-3n(CC(O)C(O)C(O)CO)c2cc1C` (stereo not given), for which the growth in the assay with DU-145 prostate is 95.5%; in the assay with K-562 leukemia, 108%; in the assay on MALME-3M melanoma, 104%; in the assay on MDA-MB-231 breast, 109%; in the assay with RXF 393 renal, 115%; in the assay on SF-268 CNS, 108%. Also, the growth is 97.6% in the assay with SF-295 CNS; 107% in the assay on SF-539 CNS; 110% in the assay on UACC-257 melanoma; 107% with M14 melanoma; 105% with HCT-15 colon; 110% in the assay on HT29 colon. Also, the growth in the assay on SNB-75 CNS is 103%; in the assay with SNB-19 CNS it was 114%; in the assay with U251 CNS, 104%; in the assay on PC-3 prostate it was 99.9%; in the assay with SK-MEL-5 melanoma it was 110%; with UACC-62 melanoma, 112%. Further, the growth was 99.8% in the assay with LOX IMVI melanoma and 114% in the assay with SK-MEL-28 melanoma.

As for `O=NN(CCCl)C(=O)Nc1ccc(NC(=O)N(CCCl)N=O)cc1`, the growth was 111% in the assay on DU-145 prostate; 92.6% with K-562 leukemia; 105% with MALME-3M melanoma; 109% in the assay with MDA-MB-231 breast; 109% in the assay on RXF 393 renal; 61.2% in the assay on SF-268 CNS. In addition, the growth is 74% in the assay on SF-295 CNS; 19.7% in the assay with SF-539 CNS; 85.7% in the assay with UACC-257 melanoma; 93.1% with M14 melanoma; 94.5% in the assay with HCT-15 colon; 115% with HT29 colon. Moreover, the growth is 64% in the assay with SNB-75 CNS; 68.6% with SNB-19 CNS; 55.7% in the assay with U251 CNS; 86.5% in the assay with PC-3 prostate; 97.1% in the assay with SK-MEL-5 melanoma; 63.9% in the assay on UACC-62 melanoma. The figures for the growth in the assay with LOX IMVI melanoma and with SK-MEL-28 melanoma were 58.5% and 98.8%, respectively.

`CCCn1c(=O)c2c(nc(-c3cccc(OCCCCl)c3)n2C)n(CCC)c1=O`: the growth with DU-145 prostate is 61.3%; in the assay on K-562 leukemia, 92.6%; in the assay on MALME-3M melanoma it was 62.2%; with MDA-MB-231 breast it was 36.2%; in the assay with RXF 393 renal, 37%; in the assay with SF-268 CNS, 59.9%. Besides, the growth in the assay on SF-295 CNS is 15.3%; with SF-539 CNS, 63%; in the assay on UACC-257 melanoma it was 82.1%; with M14 melanoma, 68.6%; with HCT-15 colon, 69.1%; with HT29 colon, 74.2%. The growth is -12.7% (active) with SNB-75 CNS; 32.9% in the assay with SNB-19 CNS; 17% in the assay with U251 CNS; 62.3% with PC-3 prostate; 64.9% in the assay with SK-MEL-5 melanoma; 78.9% in the assay on UACC-62 melanoma. Further, the growth with LOX IMVI melanoma is 48.5%; with SK-MEL-28 melanoma it was 81.7%.

Take `CCCCCCOc1ccc(/C=C/C(=O)c2ccc(B(O)O)cc2)cc1`: the growth is 88.5% in the assay on DU-145 prostate; 82.5% in the assay with K-562 leukemia; 86.8% in the assay on MALME-3M melanoma; 73.8% with MDA-MB-231 breast; 74.2% in the assay with RXF 393 renal; 76.1% in the assay with SF-268 CNS. Besides, the growth in the assay with SF-295 CNS is 111%; with SF-539 CNS it was 79.1%; with UACC-257 melanoma, 83.4%; in the assay with M14 melanoma, 80.8%; in the assay with HCT-15 colon it was 75.1%; in the assay with HT29 colon it was 74.5%. Besides, the growth in the assay on SNB-75 CNS is 58.5%; in the assay on SNB-19 CNS it was 104%; in the assay with U251 CNS, 77.5%; in the assay on PC-3 prostate it was 72.6%; in the assay with SK-MEL-5 melanoma, 81.4%; with UACC-62 melanoma, 79%. The growth is 83.7% in the assay with LOX IMVI melanoma and 106% with SK-MEL-28 melanoma.

Values taken from PubChem BioAssay (NCI).
